Screening results: PubChem BioAssay, National Center for Advancing Translational Sciences (NCATS)
Pf growth 96h: inhibits malaria parasite growth, 96 h; 6.9% of 320,000 active; Potency, µM (top dose mostly 28.7 µM), hits mostly inhibitors; P. falciparum luciferase reporter growth, 96 h
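P. falciparum expressing integrated firefly luciferase, in erythrocytes at 2% hematocrit, 0.05% parasitemia, incubated with compounds 96 h at 37 C, 5% CO2. Growth inhibition read as loss of luminescence; two-generation exposure targets delayed-death apicoplast inhibitors.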
Lassa entry inh: Lassa virus entry inhibition; Lassa virus pseudotype entry inhibition, cell reporter; Potency, µM (doses to about 37.9 µM), usual class: inhibitors; 1.2% of 300,000 active; calls by dose curve; tested in HEK293 cells; note: nearly all actives have a fitted effect of over 50% in size
Shiga toxin inh: Shiga toxin inhibition; Vero cells, Shiga toxin protein synthesis inhibition reporter; inhibition, % at 38.7 µM; 9.2% of 290,000 active; AID 2315; in the data active = inhibition mostly above about 28%, no sharp cut-off; inactive = mostly below about 43%
Cycloheximide cs: counter-screen hit for Shiga toxin inhibitors, cycloheximide; max response, %; cell reporter, cycloheximide protein synthesis inhibition counterscreen; 12% of 300,000 active; in the data active = max response mostly above about 13%, no sharp cut-off; inactive = mostly below about 14%; note: read at 38.3 µM for the half of the compounds with a filed dose
Marburg entry inh: Marburg virus entry inhibition; Marburg virus pseudotyped entry inhibition, cell reporter; Potency, µM (series often up to 37.8 µM), usual class: inhibitors; 1.8% of 300,000 active; calls by dose curve; tested in HEK293 cells
Pf growth 48h: inhibits P. falciparum growth in the first generation, 48 h; Potency, µM (highest dose often 28.7 µM), actives largely listed as inhibitors; P. falciparum luciferase growth in erythrocytes, 48 h; AID 504832; 5.9% of 310,000 active
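In quantitative HTS format, infected erythrocytes bearing luciferase-reporter parasites were treated for a single generation at 37 C. Luminescence after adding detection reagent served as the growth measure.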
A number is an active result; – = inactive; ? = inconclusive; · = not tested or not shown. An excerpt weighted towards active compounds, which were near 19% of everything screened. Unless noted, calls come from the whole dose curve; as a rule, active = well fitted inhibition curve with a large enough effect; inconclusive = small, poorly fitted or top-dose-only effect, or another doubt; inactive = no such curve, though single readings can be large or run the other way.

SMILES | Pf growth 96h | Lassa entry inh | Shiga toxin inh | Cycloheximide cs | Marburg entry inh | Pf growth 48h
O=C(Nc1cccc([N+](=O)[O-])c1)c1ccc2snnc2c1 | – | · | – | – | · | –
CCOc1cc(C(=O)Nc2cc(C)on2)cc(OCC)c1OCC | · | ? | – | – | – | ?
COc1cccc2c(N/N=C/c3ccccc3)cc(C)nc12 | – | · | – | – | · | –
CCC(CC)NCC(O)COc1ccc(Br)cc1 (centres undefined) | 7.38µM | ? | – | – | ? | 3.7µM
CCOC(=O)c1cc(CC)sc1NC(=O)CN1CCN(C(=O)C2CCCO2)CC1 (centres undefined) | – | ? | – | – | – | ?
O=C(Nc1ccc2c(c1)CCC2)c1cc(=O)[nH]c2ccccc12 | – | – | – | – | – | –
CC1=Nc2ccccc2/C1=C/c1c(N)n2c(S(=O)(=O)CC(C)C)nsc2nc1=O | ? | – | – | – | – | –
Cc1ccc(NC(=S)N2CCCC(c3nc4ccc(C)cc4[nH]3)C2)c(C)c1 (centres undefined) | – | – | – | 10 | ? | –
Cc1cc(Oc2ccccc2)nc(-c2ccccc2)n1 | – | – | – | 27.5 | – | –
CNC(=O)c1cc2ccccc2o1 | – | – | – | – | – | –
S=c1[nH]nc(-c2cc3c(s2)-c2ccccc2CC3)o1 | – | – | 56 | 30 | – | –
O=C(O)C(Oc1ccc2c(c1)oc(=O)c1ccccc12)c1ccccc1 (centres undefined) | – | · | – | – | · | –
CC(=O)NS(=O)(=O)c1ccc(NC(=O)/C=C/c2ccc(C)o2)cc1 | 4.7µM | – | – | – | – | –
COc1ccc(N(C(=O)c2ccccc2C)S(=O)(=O)c2cccs2)cc1 | 8.3µM | ? | – | – | ? | ?
Cc1cc(C)n2nc(C(=O)Nc3ccc4c(c3)CCC4)nc2n1 | – | · | 104 | 34 | – | –
O=[N+]([O-])c1ccc(-c2cnc(SCc3ccccc3Cl)[nH]2)cc1 | ? | – | 58 | 28 | – | –
CC(C)CC(=O)NC(=S)Nc1ccc(NC(=O)c2ccco2)cc1 | 6.6µM | – | – | – | – | ?
CN1CCCC1CCOC(C)(c1ccccc1)c1ccc(Cl)cc1 (centres undefined) | · | 21µM | · | · | 9.2µM | ·
Cc1ccc2[nH]c(=O)c3cc(C(=O)NCCC(C)C)sc3c2c1 | – | · | – | – | · | ?
O=C(CCC(=O)OCCCC(F)(F)C(F)(F)F)NC1CCCCC1 | – | – | – | – | – | –
C[C@@H]1CC[C@@]2(O[C@H](CCO)C[C@H](O)[C@H]2O)O1 | – | · | – | – | · | –
CCN1C(=O)[C@@H]2[C@@H](c3ccc(SC4CCCCC4)cc3)N3CCCC[C@@]3(C(=O)OC)[C@@H]2C1=O | 12µM | · | · | · | · | ?
COc1c(C)cc(Br)cc1C(=O)Nc1ccc(N2CCN(S(C)(=O)=O)CC2)cc1 | – | – | – | – | – | –
COc1ccc(Nc2cc(C(=O)NCCCN3CCOCC3)c3ccccc3n2)c(OC)c1 | – | – | – | – | ? | ·
O=C(/C=C/c1ccc2c(c1)OCO2)c1ccc(F)cc1 | ? | – | 78 | 42 | – | –
SMILES | Pf growth 96h | Lassa entry inh | Shiga toxin inh | Cycloheximide cs | Marburg entry inh | Pf growth 48h
C/C(=C\c1ccccc1)C(=O)Nc1cc(C)on1 | · | ? | 98 | 40 | – | ?
COc1ccc(N2CCN(CCNC(=O)Nc3ccc(Cl)cc3)CC2)cc1 | ? | – | – | – | – | ·
CCN1CCN(c2ccc(N3CCN(S(=O)(=O)c4cc([N+](=O)[O-])ccc4C)CC3)nn2)CC1 | ? | – | · | · | – | 10µM
O=C(COc1ccc(Cl)cc1Cl)Nn1c(=S)[nH]c2ncccc2c1=O | – | ? | – | – | – | –
CC1CCN(C(=O)COC(=O)Cc2ccc(Br)cc2)CC1 | – | – | – | 34.6 | – | –
O=C(Cc1cccc(NC(=O)C2CCCN(C(=O)C3CCC3)C2)c1)Nc1cccc(C(=O)N2CCCC2)c1 (centres undefined) | 2.33µM | · | · | · | · | ?
CCN(CC)c1ccc(/C=N/NC(=O)c2c(Cl)cnn2C)c(O)c1 | ? | 21µM | 56 | 44 | 1.1µM | ?
CCN(CC)CCNCC(O)(c1ccc(Cl)cc1)c1ccc(Cl)cc1 | 11.7µM | ? | – | – | ? | ?
O=C(CSCCO)N1CCc2ccccc21 | – | – | – | – | – | –
